High-throughput results as filed in PubChem.
Lassa entry inh – qHTS for Inhibitors of binding or entry into cells for Lassa Virus; Lassa virus pseudotype entry inhibition, cell reporter; Potency, µM (series often up to 37.9 µM), for the others: at the highest dose activity change, negative = inhibition, hits mostly inhibitors; 300,000 compounds, 1.2% hits; AID 540256, 2011; calls by dose curve; tested in HEK293 cells; further: potency means the concentration at half of the fitted maximal effect; on the % scale 0 is the no-effect control and ±100 the full control effect; nearly all actives have a fitted effect of over 50% in size
CHX counter – Cycloheximide Counterscreen for Small Molecule Inhibitors of Shiga Toxin; AID 2314, 2010; 300,000 compounds, 12% hits; cell reporter, cycloheximide protein synthesis inhibition counterscreen; max response, %; in the data active means max response mostly above about 13%, no sharp cut-off; inactive means mostly below about 14%; further: read at 38.3 µM for the half of the compounds with a filed dose; 0% is about no effect
Marburg entry inh – qHTS for inhibitors of binding or entry into cells for Marburg Virus | Marburg virus pseudotyped entry inhibition, cell reporter | Potency, µM (top dose mostly 37.8 µM), for inactives: top-dose activity change, negative = inhibition, actives largely listed as inhibitors | 300,000 compounds, 1.8% hits | AID 540276, 2011; calls by dose curve; tested in HEK293 cells; further: potency means the concentration at half of the fitted maximal effect; on the % scale 0 is the no-effect control and ±100 the full control effect
Shiga inhibitor – A qHTS for Small Molecule Inhibitors of Shiga Toxin. Vero cells, Shiga toxin protein synthesis inhibition reporter. inhibition, % at 38.7 µM. 290,000 compounds, 9.2% hits. AID 2315, 2010; in the data active means inhibition mostly above about 28%, no sharp cut-off; inactive means mostly below about 43%; further: 0% is about no effect
Starred values were filed as active, the others as inactive; ? = inconclusive; / = no result shown; + = active, no number; [ ] = remark or other dose. The list is not random: actives were taken first. Their share in the collection is about 12%.

SMILES | Lassa entry inh | CHX counter | Marburg entry inh | Shiga inhibitor
Cc1oc2c(Cl)c(Cl)c(O)c(CN(C)C)c2c1C(=O)c1ccc(Cl)cc1 | / | -2.2 | / | -7.1
O=C(COC(=O)CCS(=O)(=O)c1ccccc1)NC(=O)c1ccc(OC(F)F)cc1 | 2.2%[46.1 µM] | / | ? | /
CC(=O)c1ccc(N2Cc3ccccc3C3(CCOCC3)C2=N)cc1 | / | 28.2* | / | 53.6
CCN(CC)CCC(=O)Nc1ccc2c(c1)N(C(=O)CN(CC)CC)c1ccccc1CC2 | ? | 1.4 | 6.31µM* | 42.3
COc1ccc(C2NN=C(c3ccc(C)cc3)S2)cc1 (stereo not given) | / | 57.1* | / | 105.5*
CCOC(=O)[C@H]1[C@H]2COc3cc(OC)ccc3[C@@H]2N2C(=O)CN(Cc3ccc(OC)cc3)C(=O)[C@@]12C | / | / | -0.2% | /
CCOC(=O)C1(Cc2ccccc2Cl)CCN(S(C)(=O)=O)CC1 | 0.1% | -0.5 | ? | -8.6
COCCN=C1Sc2nc3cc4c(cc3cc2CN1CC1CCCO1)OCO4 (stereo not given) | / | 0.8 | / | 15.8
CC(c1nc2ccccc2c(=O)[nH]1)N(C)c1ccc2ccccc2c1 (stereo not given) | -2.4% | -5.5 | 13.9% | 21.6
Cc1c(-c2ccc(Cl)cc2)c(=O)oc2ccc(OC(=O)N3CCOCC3)cc12 | -29.9%[46.1 µM] | / | / | /
Cc1nn(-c2ccccc2)c(C)c1/C=N/NC(=O)c1cc(-c2ccccc2)n[nH]1 | ? | 6.8 | ? | 13.8
O=C(Cc1cccs1)NNC(=S)NCc1ccc(Cl)cc1 | -4.7% | 2.1 | -15.7% | -6.8
CC(=O)c1c(C)[nH]c(C(=O)CSc2nnc(-c3ccco3)o2)c1C | ? | 9.2 | 11.2µM* | 22.8
COc1cccc2c1C(=O)C=C(C)C2=O | 11.2µM* | 14.6 | 11.2µM* | -33.7
O=S(=O)(NC1CCSc2ccccc21)c1ccccc1 (stereo not given) | 0.6%[46.1 µM] | -1.8 | ? | -3.3
O=C1C(=O)c2ccccc2C(O)=C1c1cccc([N+](=O)[O-])c1 | 3.55µM* | 23.4* | 5.62µM* | 50.3
COc1ccc(C2C3=C(CCCC3=O)Nc3ccc4ncccc4c32)cc1OC (stereo not given) | 0.0% | 35.0* | ? | 38.3
CCN(Cc1ccccc1)C(c1ccncc1)c1nnnn1C(C)(C)C (stereo not given) | -47.3% | -2.5 | -18.6% | -10.9
O=C1/C(=C/c2ccc(F)cc2)Oc2cc(OC(=O)N3CCOCC3)ccc21 | 5.3% | -2.0 | 18.7% | 39.2
Cc1csc(NC(=O)Cc2nn(C)c(=O)c3ccccc23)n1 | -6.8% | 11.1 | ? | 13.2
CCC1CCc2c(sc(NC(=O)c3cnccn3)c2C(N)=O)C1 (stereo not given) | 20.5%[46.1 µM] | -2.6 | ? | /
Cc1ccc(C(=O)N/N=c2\sc3ccccc3n2C)cc1 | 2.9% | 19.6* | 8.8% | -6.1
CCCCCCSc1nnc(N)s1 | 2.4% | 16.0 | -22.7%[46.1 µM] | 6.7
N#CC1(NC(=O)COC(=O)/C=C/c2ccc3ccccc3n2)CCCCC1 | / | 1.9 | / | 9.5
Cc1ccc(-c2nnc(SCC#CCOC(=O)c3ccco3)o2)cc1 | 5.8% | 27.1* | -6.1% | 47.0
SMILES | Lassa entry inh | CHX counter | Marburg entry inh | Shiga inhibitor
CN(C)C(=O)C(CCN1CCC(O)(c2ccc(Cl)cc2)CC1)(c1ccccc1)c1ccccc1 | 4.11µM* | -4.9 | 4.11µM* | -17.2
O=C(CNC(=O)c1ccccc1)Nc1ccsc1C(=O)O | 8.5%[46.1 µM] | -2.0 | 11.5%[46.1 µM] | 6.9
CCc1cc(-c2cnnn2CCc2c[nH]c3ccccc23)ccc1-c1cn(CC(C)C)nn1 | 7.91µM* | / | / | /
C/C(=N/NC(=O)c1cnccn1)c1cccs1 | -1.1% | 39.7* | ? | 93.1*
O=C(COc1ccccc1Cl)c1ccc2c(c1)CCCC2 | -22.5% | 26.2* | ? | 53.4*
S=C(c1ccccc1)N1CCSCC1 | 21.9%[46.1 µM] | -2.3 | 24.4%[46.1 µM] | 3.1
CN(Cc1ccccc1)C1CCNCC1 | -22.8% | 5.1 | -14.8% | /
FC(F)(F)c1cnc(-c2cnc(-c3ccccn3)nc2)c(Cl)c1 | -26.0% | 23.8 | ? | 51.8*
O=C(NCCCCNC(=O)c1ccccc1Cl)c1ccccc1Cl | 1.3%[46.1 µM] | 0.9 | 5.6%[46.1 µM] | -19.5
Cc1ccc(-c2nnc(NCc3nc4ccccc4[nH]3)c3ccccc23)cc1S(=O)(=O)N(C)C | 17.8µM* | -1.9 | ? | -11.2
COc1ccc(NC(=S)NC(=O)c2ccccc2)cn1 | / | 69.2* | / | 132.0*
Cc1cccc(NC(=O)CSc2ccc(-c3ccccn3)nn2)c1 | -8.9%[46.1 µM] | / | / | /
COc1cc(C2C3=C(CCCC3=O)Nc3ccc4ncccc4c32)ccc1O (stereo not given) | -1.1% | 14.6* | 1.9%[46.1 µM] | 31.4
Cc1ccc(OCc2ccc(-c3ccccc3)cc2)c([N+](=O)[O-])n1 | -20.8% | 25.1* | -1.0%[46.1 µM] | 29.2
COc1ccc2cc(C(=O)NCc3ccco3)c(=O)oc2c1 | 27.1% | 33.5* | 11.6% | 59.7*
COc1ccc2c(c1)CCc1sc(NC(=O)c3ccc(C)cc3)nc1-2 | -8.0% | 19.3 | 0.6% | 80.0
CC(C)CS(=O)(=O)C1=NSC2=NC(=O)/C(=C\c3ccc(OC(=O)c4ccco4)cc3)C(=N)N21 | / | -1.6 | / | -4.7
CCOC(=O)C1(CCOc2ccccc2)CCN(Cc2cccc3c2OCO3)CC1 | ? | -1.4 | ? | -13.6
O=C(Nc1ccccc1N1CCCC1)C1CCCO1 (stereo not given) | 1.9%[46.1 µM] | / | ? | /
COc1ccc(/C=C/C(=O)NCCOc2ccc(C)cc2)cc1 | -8.3% | 1.5 | 7.7% | 7.5
Cc1[nH]n(C(N)=S)c(=O)c1N=Nc1cc(-c2ccc(Br)cc2)[nH]n1 | 16.1% | 34.6* | ? | 57.9
CCc1ccc(NC(=O)COc2ccc(/C=C(/C#N)c3nc4ccccc4[nH]3)cc2OC)cc1 | ? | 22.1* | ? | +
O=C(Nc1ccccc1)c1ccn[nH]1 | 2.5% | 38.4* | ? | 94.4*
N#Cc1nc(-c2ccccc2Cl)oc1NCc1ccco1 | 10.4% | 21.9* | -7.9% | 46.6*
CCOC1=C(NC(=O)C(C)(C)C)CC(OCC)=C(N2CCOCC2)C1 | / | / | 7.0%[46.1 µM] | /
SMILES | Lassa entry inh | CHX counter | Marburg entry inh | Shiga inhibitor
O=C(CCl)Nc1cccc(-c2cnc3ccccc3n2)c1 | ? | 46.2* | ? | 72.4*
CCOC(=O)c1cnc2ccc(OCC)cc2c1NCCN1CCOCC1 | 9.2% | -0.9 | -29.1%[46.1 µM] | -4.4
CCOC(=O)c1sc2nc(N3CCOCC3)c3c(c2c1N)CCC3 | -20.1% | 0.4 | -8.5% | 21.9
COc1ccc(Nc2ccc(Cl)nn2)cc1 | 21.6% | 15.2* | 5.6% | 54.3
CCOC(=O)CC(NC(=O)c1cc2cc(Cl)ccc2oc1=O)c1ccc(C)cc1 (stereo not given) | -0.8%[46.1 µM] | / | -14.4%[46.1 µM] | /
CCc1ccc(N2CSC3=C(C#N)C(c4cccs4)CC(=O)N3C2)cc1 (stereo not given) | -17.1% | 14.8* | ? | 35.3
CCOc1ccc(NC(=O)Cn2c(=O)n(CCCCCC(=O)NCc3ccccc3)c(=O)c3sccc32)cc1 | -1.4%[46.1 µM] | / | 15.6%[46.1 µM] | /
CC1=C/C(=N\OS(=O)(=O)c2ccccc2)C(C(C)C)=CC1=O | ? | 21.5* | ? | 37.5
O=C(Oc1ccc(Cl)c2cccnc12)c1cccc([N+](=O)[O-])c1 | -14.2% | 1.1 | 24.1% | -11.9
CCN(C(=O)CSc1nnc(CNc2cccc(OC)c2)n1C1CCCCC1)C1CCS(=O)(=O)C1 (stereo not given) | -8.9% | 21.2 | 11.3% | -9.2
Cc1ccc(C)c(NC(=O)/C(C#N)=C/c2ccc[nH]2)c1 | ? | 33.0* | 11.3%[46.1 µM] | 10.9
O=C(NCCc1ccccn1)c1cc2ccccc2o1 | -17.8% | 48.6* | 17.9%[46.1 µM] | 83.7*
